This is part of a sample that, as a whole, favours compounds with a hit. Of some 83,000 tested, about 20% had one in any assay.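 48-hour exposure, single concentration, 96-well plates; percent growth endpoint where 0 means no net growth. Active: below 10.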 The source made the active and inactive calls.

The results in this text go back to PubChem BioAssay (NCI).

The test system of this assay is HOP-62 NSCLC. Description: NCI-60 one-dose screen, 48 h (100 = growth as untreated, 0 = no growth, -100 = all killed). The conditions noted are these: 10 µM. The procedure:
Growth inhibition of the HOP-62 human Non-Small Cell Lung tumor cell line is measured as a screen for anti-cancer activity. Cells are grown in 96 well plates and exposed to the test compound for 48 hours. Compounds are tested at a single concentration, which is 10^-5 M for most compounds. The reported endpoint is percent growth (GI% or GIPRCNT), where numbers from 0 - 100% represent growth inhibition, and numbers from -100% - 0 represent cell death. For example, a value of 40 represents 60% growth inhibition. A value of 0 means no net growth occurred over the course of the experiment. A value of -40 indicates 40% of cells at the beginning of the experiment died by the end of the experiment. A value of -100 means all cells are dead at the end of the experiment.
NCI-60 Human Tumor Cell Lines Screen was performed using the standard one-dose NCI protocol, which is described in more detail at https://dtp.cancer.gov/discovery_development/nci-60/default.htm.
Compounds with GIPRCNT values below 10 were considered active. Activity score was based on GIPRCNT using the following formula: […]
Score is 0 for GIPRCNT values of 100 or above, 50 for GIPRCNT values of 0, and 100 for GIPRCNT values of -100.
As for `COc1ccc2c(c1)CC=C1[C@@H]2CC[C@]2(C)C(=O)/C(=N/O)C[C@@H]12`, the growth was 88.5% (inactive).

Turning to `COc1ccc(C(=O)N2C=Cc3ccccc3C2C#N)cc1` (stereo not given), the growth is 89.4% (inactive).

For the compound `O=C(CN1CCN(C(=O)c2ccccc2)CC1)Nc1ccccc1SCc1ccccc1`, the growth is 89.6% (inactive).

In the case of `COc1cccc(-c2nc3sccn3c2-c2cccc(S(C)(=O)=O)c2)c1`, the growth was 105% (inactive).

For `COc1ccc(NC(=O)C2CC3C=CC2C3)c([N+](=O)[O-])c1` (stereo not given), the growth was 100% (inactive).

Regarding `O=C1C=C(Nc2cccc(Br)c2)c2ccccc2C1=O`, the growth is 41.9% (inactive).

Take `COc1cc(/C=C2\CCCC3=C2NC(N)=NC3c2cc(OC)c(OC)c(OC)c2)cc(OC)c1OC` (stereo not given): the growth is 17.8% (inactive).

Take `Cc1ccc(NC(=O)N2CCCCC2)cc1[N+](=O)[O-]`: the growth was 84.2% (inactive).

Consider `COc1cc2cc(Oc3ccc(NC(=O)c4cccc(C(F)(F)F)c4)cc3)c(C)nc2cc1OC`, for which the growth is 87.1% (inactive).

Take `CCCN(CCC)C(=O)[C@H](CC)[C@@H]1CC[C@@H](C)[C@@H]([C@H](C)[C@@H](O)[C@@H](C)C(=O)[C@H](CC)C2O[C@]3(C=C[C@@H](O)[C@]4(CC[C@@](C)([C@H]5CC[C@](O)(CC)[C@H](C)O5)O4)O3)[C@H](C)C[C@@H]2C)O1` (stereo not given in full): the growth was 14.2% (inactive).

Turning to `O=C(CSc1nccc(Nc2cccc3ccccc23)n1)c1ccc(Cl)cc1`, the growth is 81.9% (inactive).

Turning to `COc1cc(/C=C/c2cc(/C=C/c3ccc(O)c(OC)c3)[nH]c(=O)n2)ccc1O`, the growth is 70.8% (inactive).

In the case of `CCN(CC)CCN1c2nc3ccccc3cc2Sc2cc3ccccc3nc21`, the growth was 12.8% (inactive).

For the compound `COc1ccc(C2=Cn3c(CCC(=O)c4nc5ccccc5[nH]4)nnc3SC2)cc1`, the growth is 93.7% (inactive).

As for `O=S(=O)(O)c1ccc(Cl)cc1`, the growth is 95.2% (inactive).

With `CC(C)(C)OC(=O)N1CCc2c(sc3ncnc(N/N=C/c4ccccc4Br)c23)C1`, the growth was 85.8% (inactive).

Take `COc1cc(C)ccc1Oc1nc(Nc2ccc(N3CCOCC3)cc2)ncc1NC(=O)Nc1cc(C(F)(F)F)cc(C(F)(F)F)c1`: the growth is 58.5% (inactive).

In the case of `COc1ccc(-c2csc(NC(=O)c3ccc(Cc4n[nH]c(=O)c5cccnc45)cc3)n2)cc1`, the growth is 92% (inactive).

For `CN(C)CCCOc1ccc(OCCCN(C)C)c2c1C(=O)c1ccccc1C2=O`, the growth was -1.4% (active).

With `O=C1OC(C(Cl)(Cl)Cl)OC1C(Cl)(Cl)Cl` (stereo not given), the growth is 121% (inactive).

Take `COc1ccc2c(c1)C(CC(=O)NN)CCC2` (stereo not given): the growth is 106% (inactive).

In the case of `CC(=O)Nc1ccc(CC[C@H]2CCC/C=C/[C@@H]3C[C@H](O)C[C@H]3[C@H](O)/C=C/C(=O)O2)cc1`, the growth was 15.7% (inactive).

In the case of `C=CCn1c(SCC(=O)Nc2ccc(C(=O)/C=C/c3ccc(OC)cc3)cc2)nnc1-c1ccc(OC)c(OC)c1`, the growth is 92.6% (inactive).

As to `CC(C1=C(CN(C(=O)Cc2cn(-c3ccccc3)nc2-c2ccc(Cl)cc2)C(C)C)Cc2ccccc21)c1ccccn1` (stereo not given), the growth is 92.7% (inactive).

For the compound `C=CCn1c(SCC(=O)Nc2ccc(C(=O)/C=C/c3ccc(Cl)cc3)cc2)nnc1-c1cc(-c2ccccc2)nc2ccccc12`, the growth was 86.1% (inactive).

`CN(C)c1nc(N)c2nccnc2n1`: the growth was 111% (inactive).

Regarding `CC(=O)Oc1cc(OC(C)=O)c2ccccc2c1OC(C)=O`, the growth was 90% (inactive).

As to `O=C(Nc1ccc(OS(=O)(=O)c2ccccc2)cc1)C1CCCCC1`, the growth is 94.5% (inactive).

For the compound `O=S(=O)(O)c1cccc(Nc2ccc3ccccc3c2)c1`, the growth is 84.4% (inactive).

In the case of `CS(=O)(=O)c1nccc(-c2c(-c3ccc(OCCc4ccccc4)cc3)nc3sccn23)n1`, the growth was 104% (inactive).

As to `Nc1nc(Cn2c(-c3nonc3N)nc3ccccc32)nc(N2CCCCC2)n1`, the growth was 91.7% (inactive).

For `CCOc1ccccc1/C=N/N1CCCCCC1`, the growth is 97.3% (inactive).

Turning to `COc1ccc2c(c1)C(=O)/C(=C/c1ccc([N+](=O)[O-])o1)O2`, the growth is -45.3% (active).

`CC[C@@H](C(=O)[C@@H](C)[C@@H](O)[C@H](C)[C@@H]1O[C@@H]([C@@H](CC)C(=O)O)CC[C@@H]1C)C1O[C@]2(C=CC(=O)[C@]3(CC[C@@](C)([C@H]4CC[C@](O)(CC)[C@H](C)O4)O3)O2)[C@H](C)C[C@@H]1C` (stereo not given in full): the growth is 41.9% (inactive).

For the compound `COc1cc(C2C(C#N)=C(N)Oc3cc(O)ccc32)cc(OC)c1OC` (stereo not given), the growth is 53.2% (inactive).

For `CCOC(=O)C1=CSC2=NC3=C(CCC/C3=C\c3ccc(Cl)cc3)C(c3ccc(Cl)cc3)N12` (stereo not given), the growth is 115% (inactive).

Turning to `Cc1cc(=O)n2nnc3cc(Cl)c(Cl)cc3n12`, the growth is 111% (inactive).

As for `S=C1N(c2ccccc2)CN(C2CCCCC2)CN1c1ccccc1`, the growth is 99.9% (inactive).

Take `COc1cc(NC(=O)C2=C(N3CCOCC3)/C(=C/c3ccc(Cl)cc3)CC2)cc(OC)c1OC`: the growth was 102% (inactive).

With `CN(C)CCCSc1ccccc1NC1=C(Cl)C(=O)C(Nc2ccccc2SCCCN(C)C)=C(Cl)C1=O`, the growth is 118% (inactive).
